Out of some 31,000 sequences screened, about 1,400 (4.5%) were called active.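 The calls were made as follows: active = median seed-adjusted z-score above 1 or below -1; inactive = the rest.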 This excerpt belongs to a sample that is enriched for actives.
experiment: Novel Modifiers of Survival Motor Neuron (SMN) Protein: Gene Identification via Genome-wide siRNA Screen; settings: HEK293T SMN2-luciferase reporter, siRNA knockdown, 72 h; actives lie on both sides;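 also: luminescence tracks full-length SMN protein made from the SMN2 reporter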
How it was run: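 Genome-wide siRNA screen (10418 genes, 3 siRNAs each, 1 pmol per well) by reverse transfection in HEK293T cells stably carrying an SMN2-luciferase reporter; luminescence after 72 hours, normalized to negative-control siRNA, log10-transformed, MAD-scored.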

Row | Sequence | median seed-adjusted z-score
1 | GAAUCCGGAUGAGUACUAUTT against PHF17 | 1.01 (active)
2 | GCCUGGAUGAAUUCGAUUATT against UBE4A | -0.285 (inactive)
3 | GCUCAUUGGUACAAUGUCATT against POLE | -1.55 (active)
4 | UGAACUACGUGACCGCGAATT against ELAVL1 | 0.316 (inactive)
5 | AGGUAGAAUGGACAAGUGATT against PPP1R11 | -0.498 (inactive)
6 | CCUGGAGAGUUACUUUGAATT against CCL23 | -0.285 (inactive)
7 | GCAAGGCUAUUAUAGAUCATT against CTNNA3 | 0.249 (inactive)
8 | GAGUUAUACGAUCCAUGUATT against TXNL4A | -0.42 (inactive)
9 | GAGCUUGUAUAUGAAGCUATT against PDCD4 | -0.0842 (inactive)
10 | GCUAAAGAGAGAUAUGGAATT against DARS | 0 (inactive)
11 | UGGGUUGGAUGAUACCUUATT against GATA5 | 0.15 (inactive)
12 | CCACAAGCUGCAUAAGAGATT against SPTBN4 | -0.0625 (inactive)
13 | GGACUUUGAUUGCUAGCAATT against CTRC | -0.104 (inactive)
14 | AAAUCACACCAAACACUUATT against STX11 | -0.518 (inactive)
15 | GUGCGAUUCUGGAUGACAATT against EVI1 | 0 (inactive)
16 | GGACAACCAUCUUCAAAGATT against ZKSCAN5 | -0.229 (inactive)
17 | GGAUUGAAGAUACUACAAATT against THOC1 | -3.04 (active)
18 | CAAAUCGCCUAAUAAACUUTT against KRT33B | 0.04 (inactive)
19 | AGGCUGCGUUUGGACCAGATT against PAPLN | -0.186 (inactive)
20 | AGAUAAGCAUGGUGCCCAATT against BPI | 0 (inactive)
21 | GAUGAGUGCUGCUUCCGGATT against IGF1 | 0.559 (inactive)
22 | GUUAUACUGUGAGAUCUAATT against GPR160 | -0.278 (inactive)

Row | Sequence | median seed-adjusted z-score
23 | CUAAUUUACUAUUACGCUUTT against F2R | -0.392 (inactive)
24 | CAUGCAGCCUUAAGCCUCATT against ILKAP | 0 (inactive)
25 | GAGAUUCAUCGGUUCAAUATT against WRNIP1 | 0.00972 (inactive)
26 | CUCUAACCGUGGUUCCAGATT against SUPT16H | 1.2 (active)
27 | CCGUAAAGCUGCAUUAGAATT against CUGBP1 | 0.086 (inactive)
28 | GACCCAUUGCUGUCCAACATT against EMID1 | 0.979 (inactive)
29 | CACUAUCAGUUGGAACAGATT against CD36 | -0.000845 (inactive)
30 | GCUUCUACCUUUACACGGATT against PDE1A | 0 (inactive)
31 | GGAAAAUCAAUAUAUCACUTT against ADH6 | -0.132 (inactive)
32 | CCUACACCAUGAUCGGAAATT against KIF26B | -0.153 (inactive)
33 | GAAUUUUGUGGUUACACUATT against POLR1D | -0.0409 (inactive)
34 | GAUAAUUCCAUGACAUUAUTT against CYP39A1 | 0.196 (inactive)
35 | GUGAUGUCAUUAGGCAGAATT against CRIP3 | 1.7 (active)
36 | CCGUCAUGGUUGAUGGAGATT against SEMA4D | 0.309 (inactive)
37 | GUAGCUCCGAGGUCUGAUATT against SMARCA4 | 0.223 (inactive)
38 | GCUUAUCUCGGCAAUCAAATT against PAPPA2 | -0.173 (inactive)
39 | GGUAUAAACGCGUCCAGCATT against MAFB | 0.674 (inactive)
40 | GGAUGAUCGUGACAAGUUUTT against ATP1B3 | -0.225 (inactive)
41 | GCAGAAUUCUGACGAUGAUTT against LEO1 | 1.2 (active)
42 | GGGUGAUCUUGAUACUGCATT against TOP2B | 0.225 (inactive)
43 | CAUCUGAUCCGGGAAAUCATT against GALNT14 | 0 (inactive)
44 | AGGAGCUUGUUGAUCCCUATT against SLC7A8 | -0.134 (inactive)

Row | Sequence | median seed-adjusted z-score
45 | CGCUUAAGCCUUCCAACAATT against POLR2A | -3.81 (active)
46 | CACUGACUAUUAUCAUUCATT against WHSC1L1 | -0.283 (inactive)
47 | CCGUAGCAAUAGUAGGUGUTT against UBA5 | -0.105 (inactive)
48 | ACAGCGAGGUCAAAAGAAATT against HSD11B1 | -0.174 (inactive)
49 | GGAGUUACGAUAGCCGGAATT against DIAPH1 | 0.145 (inactive)
50 | CCACCUACAGAGUGUCCUATT against EMID2 | 0.0465 (inactive)
51 | GCAACAGCAUUGUCCGUGUTT against LRRN2 | 0.324 (inactive)
52 | GCAUCUCAAUAUCAACAAUTT against LINGO2 | 0.123 (inactive)
53 | CCAGCUCUGGAAUUAGAUATT against NRBP1 | -1.13 (active)
54 | CGAUGAAGGGUUCCGAUUATT against CR1 | 0.143 (inactive)
55 | ACAACUUCGUUUUCGGUCATT against TUBB2C | 0 (inactive)
56 | CUACCGUGCAAGUUCAUUATT against CD3D | -0.403 (inactive)
57 | GCAUUUACUCGCUCUUCAATT against KCNK12 | 1.04 (active)
58 | GGGACCAAAAUCAAUGAAATT against PCBP3 | -0.0373 (inactive)
59 | GAGCAUGUUUUUACCCUUUTT against MGC17403 | 0.204 (inactive)
60 | GAACGAGCUGGAUCCAUUATT against ARSF | 0.111 (inactive)
61 | GGAAGAACCAGAGUGUGAATT against C1RL | -0.148 (inactive)
62 | CAGUGCUGUUAGAAUAAAATT against ZNHIT1 | -0.497 (inactive)
63 | GCAUAAAUGAAAUCUCGGATT against ZMYND8 | -0.065 (inactive)
64 | CGUGGGCUCUAUCUACUAUTT against PUF60 | 2.26 (active)
65 | GAGAAACCUUUAUUCGAUATT against GLULD1 | -0.332 (inactive)
66 | CGCUGAAACCCGAUUCCUATT against ANPEP | 0.252 (inactive)

Row | Sequence | median seed-adjusted z-score
67 | CUGUGAGAAUUGUUGCUCUTT against TRIP6 | 1.03 (active)
68 | GGAGAUCUAUUCAAUGGGATT against SRPK1 | 0.37 (inactive)
69 | GGCCGUGGAUCAUCACUAUTT against FLJ16165 | -0.404 (inactive)
70 | GCAUAGACACCAUCAUCAATT against GCLC | -0.21 (inactive)
71 | AGAUGGAAGCGAAAACUGATT against NFATC1 | 0.00712 (inactive)
72 | GCAAUAGUCAGGAGCGAUATT against PPP1R10 | 1.41 (active)
73 | GCAUUCACCAGAACGAGAATT against RIMS1 | 0 (inactive)
74 | CAGGCAAACCGCUACAUCATT against EN1 | 0.761 (inactive)
75 | GUUCGAAUCAAGAACCCUATT against NT5C3 | -0.456 (inactive)
76 | AGUUGUUGGAAUGACCUUATT against CLEC5A | -1.07 (active)
77 | CAAGAAUCAUUAAUACAAATT against CCL2 | 0.651 (inactive)
78 | GAGCAGCUCUUAAGCAACATT against SAPS1 | 1.16 (active)
79 | GCACCUUUAGGCGAAGGAATT against SENP6 | -1.03 (active)
80 | CCUUUAUGCCUGAUCCUCATT against SULT1C3 | -0.731 (inactive)
81 | GGAGGCACCUCUCAAGAUATT against THRAP3 | -0.852 (inactive)
82 | CCGUUUUGGUGAGUCAACATT against RANBP2 | 1.53 (active)
83 | CCUCUUACACUUUUCCGAATT against PECI | -0.0254 (inactive)
84 | GAUGACUUUUGAUAGUGAATT against ODC1 | -1.64 (active)
85 | ACAACAUCAUGAUCCGAGATT against PIK3CD | 0.00831 (inactive)
86 | GAACCACAAUGUUAACAAUTT against CYBRD1 | 0.623 (inactive)
87 | GUAUAGAUCUCUAUUUCUATT against COPZ1 | -1.02 (active)
88 | GGCUCUCGUAUGUAACGUATT against USP24 | 0.101 (inactive)

Row | Sequence | median seed-adjusted z-score
89 | GGAAAUUAUGUAGAACCGATT against ALDH7A1 | -0.406 (inactive)
90 | GUAUCAGAAUGAGAGUUCUTT against ACP2 | -0.00569 (inactive)
91 | UGGUGAAAAUUACAUCUGATT against CIP29 | -1.18 (active)
92 | AGAGGGCACUGGACCUGAATT against UQCRB | 0.348 (inactive)
93 | CCAGACCUCAUGUCACAGATT against ZNF777 | 0.128 (inactive)
94 | GGAUCGCACUCAUGUGGAATT against A4GALT | -0.286 (inactive)
95 | CAAAACAGACCGAAAGAAATT against DBX2 | 0.244 (inactive)
96 | GCUUUCCGAUGAUGAGAGATT against LEO1 | 1.2 (active)
97 | CCUAUUCCCGAAGCCGUUATT against PLAUR | -0.118 (inactive)
98 | CUAUAUGAAUCACUAUACATT against ZNF181 | -0.154 (inactive)
99 | CAAGAAAACUGCGAAUAAATT against STX2 | 0.442 (inactive)
100 | CGACGGCACCUGCAAUUUUTT against IMPA2 | 0.0513 (inactive)
101 | GGAUGAUAUCAACUGCUAUTT against ACVR2A | -0.22 (inactive)
102 | AAGGAGCAGUGGAUACUGATT against MST1 | -1.47 (active)
103 | CAACAUGCCCAUUCGCUUUTT against ADIPOQ | 0.557 (inactive)
104 | ACACCACGCUCAACAUCAATT against ZBED1 | 0.0567 (inactive)
105 | CGAUUCACCAGGAACGACATT against ZBTB7B | -0.242 (inactive)
106 | GAACCAACUCGGAUAUUGUTT against MEF2A | -0.0658 (inactive)
107 | CGCGGUGCAUAUGAAGAUATT against PIGM | 1.36 (active)
108 | CUUCCGUUAUGAUACAGAATT against GABRA2 | -0.272 (inactive)
109 | CUAAGAAUCUGCUUAGUAATT against CLDN5 | 0 (inactive)
